# Measurements taken from PubChem BioAssay AID1159580 (chemical genetic matrix, 2015).
# Several values for one entry are separate records, joined by “and”; a condition that tells them apart may be missing. Equal values may be shown once. About 2,000 (36%) of roughly 5,500 compounds were called active. Another 18% or so got no clear call; they are omitted. This is one part of the list. Values without a mark were called inactive. Cut-off read from the data, not from the text of the source: active = normalized growth mostly below about 0.91 (no sharp cut-off); inconclusive = no clear call, values can overlap the other calls; inactive = mostly above about 0.92.
# Assay: chemical genetic growth profiling, strain panel (AID 1159580);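 note: tested at 20 µM; growth read once vehicle control cultures reached saturation at 30 °C; 1 = growth at the plate median or of vehicle wells; lower values mean less growth of the strain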
# Conditions: S. cerevisiae deletion strains, growth OD
structure (smiles),measurement,setting,value
CC(C)C(C)/C=C/C(C)C1CCC2C3=CC=C4CC(O)CCC4(C)C3CCC21C (stereo unspecified),normalized growth,"locus YAL013W, strain DEP1, active compounds read low",0.935
same,normalized growth,"locus YAL021C, strain ccr4, active compounds read low",1
same,normalized growth,"locus YAL026C, strain drs2, active compounds read low",0.856 (active)
same,normalized growth,"locus YAL030W, strain snc1, active compounds read low",0.995
same,normalized growth,"locus YBL061C, strain skt5, active compounds read low",0.996
same,normalized growth,"locus YBR009C, strain hhf1, active compounds read low",0.893 (active)
same,normalized growth,"locus YBR021W, strain FUR4, active compounds read low",0.814 (active)
same,normalized growth,"locus YBR023C, strain chs3, active compounds read low",0.992
same,normalized growth,"locus YBR171W, strain sec66, active compounds read low",1.01
same,normalized growth,"locus YBR229C, strain ROT2, active compounds read low",1.01
same,normalized growth,"locus YBR231C, strain swc5, active compounds read low",1
same,normalized growth,"locus YBR279W, strain paf1, active compounds read low",1
same,normalized growth,"locus YCL011C, strain gbp2, active compounds read low",0.974
same,normalized growth,"locus YCL016C, strain dcc1, active compounds read low",1.01
same,normalized growth,"locus YCL029C, strain bik1, active compounds read low",0.996
same,normalized growth,"locus YCL061C, strain MRC1, active compounds read low",1.01
same,normalized growth,"locus YCL069W, strain vba3, active compounds read low",1.01
same,normalized growth,"locus YCR088W, strain abp1, active compounds read low",1.01
same,normalized growth,"locus YDL005C, strain med2, active compounds read low",0.996
same,normalized growth,"locus YDL035C, strain GPR1, active compounds read low",0.943
same,normalized growth,"locus YDL040C, strain nat1, active compounds read low",1.01
same,normalized growth,"locus YDL074C, strain BRE1, active compounds read low",0.848
same,normalized growth,"locus YDL101C, strain DUN1, active compounds read low",0.965
same,normalized growth,"locus YDL134C, strain PPH21, active compounds read low",0.86 (active)
same,normalized growth,"locus YDL185W, strain tfp1, active compounds read low",1.01
same,normalized growth,"locus YDL192W, strain arf1, active compounds read low",0.959
same,normalized growth,"locus YDR001C, strain nth1, active compounds read low",1.01
same,normalized growth,"locus YDR069C, strain doa4, active compounds read low",0.957
same,normalized growth,"locus YDR101C, strain arx1, active compounds read low",1.02
same,normalized growth,"locus YDR137W, strain rgp1, active compounds read low",0.819 (active)
same,normalized growth,"locus YDR159W, strain sac3, active compounds read low",0.935
same,normalized growth,"locus YDR162C, strain NBP2, active compounds read low",0.732 (active)
same,normalized growth,"locus YDR195W, strain ref2",1.08
same,normalized growth,"locus YDR297W, strain sur2, active compounds read low",0.993
same,normalized growth,"locus YDR318W, strain mcm21, active compounds read low",0.958
same,normalized growth,"locus YDR334W, strain swr1, active compounds read low",1.01
same,normalized growth,"locus YDR335W, strain msn5, active compounds read low",0.958
same,normalized growth,"locus YDR388W, active compounds read low",1
same,normalized growth,"locus YDR392W, strain spt3, active compounds read low",0.635 (active)
same,normalized growth,"locus YDR502C, strain sam2, active compounds read low",0.917 (active)
same,normalized growth,"locus YEL003W, strain gim4, active compounds read low",0.986
same,normalized growth,"locus YEL037C, strain rad23, active compounds read low",0.989
same,normalized growth,"locus YEL061C, strain CIN8 (second series), active compounds read low",1
same,normalized growth,"locus YER015W, strain faa2, active compounds read low",1.01
same,normalized growth,"locus YER016W, strain bim1, active compounds read low",0.987
same,normalized growth,"locus YER110C, active compounds read low",0.996
same,normalized growth,"locus YER111C, strain swi4, active compounds read low",0.982
same,normalized growth,"locus YER155C, strain BEM2 (second series), active compounds read low",0.968
same,normalized growth,"locus YER155C, strain BEM2, active compounds read low",0.975
same,normalized growth,"locus YER167W, strain BCK2, active compounds read low",1.01
same,normalized growth,"locus YFR010W, strain ubp6, active compounds read low",0.992
same,normalized growth,"locus YGL078C, strain dbp3, active compounds read low",0.908 (active)
same,normalized growth,"locus YGL086W, strain mad1, active compounds read low",0.962
same,normalized growth,"locus YGL167C, strain pmr1, active compounds read low",0.998
same,normalized growth,"locus YGL173C, strain kem1, active compounds read low",0.99
same,normalized growth,"locus YGL227W, strain vid30, active compounds read low",0.995
same,normalized growth,"locus YGL240W, strain doc1, active compounds read low",0.928
same,normalized growth,"locus YGL248W, strain PDE1, active compounds read low",0.862 (active)
same,normalized growth,"locus YGL253W, strain hxk2, active compounds read low",0.861 (active)
same,normalized growth,"locus YGR135W, strain pre9, active compounds read low",0.928
same,normalized growth,"locus YGR229C, strain SMI1, active compounds read low",0.831
same,normalized growth,"locus YGR252W, strain gcn5, active compounds read low",0.798
same,normalized growth,"locus YHR013C, strain ard1, active compounds read low",0.972
same,normalized growth,"locus YHR027C, strain rpn1, active compounds read low",0.999
same,normalized growth,"locus YHR030C, strain SLT2, active compounds read low",0.964 and 1.01
same,normalized growth,"locus YHR079C, strain IRE1 (second series), active compounds read low",0.998
same,normalized growth,"locus YHR079C, strain IRE1, active compounds read low",1.01
same,normalized growth,"locus YHR094C, strain hxt1, active compounds read low",1.01
same,normalized growth,"locus YHR129C, strain ARP1, active compounds read low",0.962
same,normalized growth,"locus YHR142W, strain chs7, active compounds read low",0.884
same,normalized growth,"locus YHR200W, strain rpn10, active compounds read low",0.994
same,normalized growth,"locus YIL066C, strain RNR3, active compounds read low",0.97
same,normalized growth,"locus YIL073C, strain SPO22, active compounds read low",0.863
same,normalized growth,"locus YIL125W, strain kgd1, active compounds read low",1.03
same,normalized growth,"locus YIR030C, strain dcg1, active compounds read low",1.01
same,normalized growth,"locus YJL092W, strain hpr5, active compounds read low",1.01
same,normalized growth,"locus YJL095W, strain BCK1 (second series), active compounds read low",0.898 (active)
same,normalized growth,"locus YJL095W, strain BCK1, active compounds read low",0.835 and 1.02
same,normalized growth,"locus YJL115W, strain asf1, active compounds read low",1.01
same,normalized growth,"locus YJL129C, strain trk1, active compounds read low",0.978
same,normalized growth,"locus YJL134W, strain LCB3, active compounds read low",1.01
same,normalized growth,"locus YJL154C, strain vps35, active compounds read low",1.01
same,normalized growth,"locus YJL164C, strain tpk1, active compounds read low",0.905 (active)
same,normalized growth,"locus YJL166W, strain qcr8, active compounds read low",0.86 (active)
same,normalized growth,"locus YJL168C, strain set2, active compounds read low",1.02
same,normalized growth,"locus YJL187C, strain SWE1 (second series), active compounds read low",0.936
